The list is not random: actives were taken first. Their share in the collection is about 3.7%.
Sm TGR block: blocks Schistosoma mansoni thioredoxin glutathione reductase | Q962Y6 | purified TGR, DTNB reduction, TNB absorbance 405 nm | Potency, µM (series often up to 114 µM), inactives show top-dose activity change, negative = inhibition, actives largely listed as inhibitors | actives 3% (n = 360,000) | AID 485364; further: nearly all actives have a fitted effect of over 60% in size
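First, TGR (20 nM dispensed) and NADPH were mixed with compound. Second, a 15 min room-temperature incubation followed. Third, further NADPH and then DTNB were added to start the reaction. Finally, TNB absorbance was monitored kinetically.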
FMDV antiviral: blocks foot and mouth disease virus. FMDV antiviral cell-based qHTS. Potency, µM (doses to about 57.9 µM), for inactives: top-dose activity change, negative = inhibition, actives largely listed as inhibitors. actives 1.2% (n = 410,000); calls by dose curve; tested in HEK293T cells; further: read-out not given here; nearly all actives have a fitted effect of over 45% in size
TbPYK inhibitor: T. brucei pyruvate kinase inhibition | Q57TT1 | TbPYK enzyme, Kinase-Glo Plus ATP luminescence, 45 min | Potency, µM (highest dose often 76.8 µM), inactives show at the top dose activity, negative = inhibition, hits mostly inhibitors | actives 0.12% (n = 410,000); further: nearly all actives have a fitted effect of over 50% in size
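Screened from lowest to highest concentration, compounds were pinned into TbPYK/substrate mixtures, and ADP (130 uM final) was added. Plates sat at room temperature for 45 min prior to Kinase-Glo Plus detection by luminescence.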
RE007 growth inh: less growth of the S. pombe RE007 Vpr strain. S. pombe RE007 Vpr strain, BacTiter-Glo ATP luminescence, 24 h. Potency, µM (top dose mostly 92.2 µM), inactives show top-dose activity change, negative = less growth, actives largely listed as inhibitors. actives 0.21% (n = 360,000); active means well fitted falling curve with a large enough effect; inconclusive means small, poorly fitted or top-dose-only effect; inactive means no such curve, though single readings can be large or run the other way; further: nearly all actives have a fitted effect of over 50% in size
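Fission yeast strain RE007, carrying one chromosomally integrated HIV-1 vpr copy, was seeded at OD 0.01 in PMG+AL medium with 23 nL pinned compound. After 24 h at 30 °C and 99% humidity, viability was read by BacTiter-Glo luminescence.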
* = called active by the depositor; ? = inconclusive; nt = no result given; [ ] = dose if it differs, or a comment. Unless noted, the call rests on the fitted dose curve; in most records, active means well fitted curve in the direction sought with a large enough effect; inconclusive means small, poorly fitted or top-dose-only effect, or another doubt; inactive means no such curve, though single readings can be large; an effect the other way counts as inactive or inconclusive. On the % scale 0 is the no-effect control and ±100 the full control effect; potency means the concentration at half of the fitted maximal effect.

SMILES	Sm TGR block	FMDV antiviral	TbPYK inhibitor	RE007 growth inh
Cc1ccc(N2CCN(c3c(CN4CCCC4)c(=O)oc4ccccc34)CC2)c(C)c1	9%	-18%	1%	nt
CCOC(=O)COn1c(=O)c(-c2cccs2)[n+]([O-])c2ccccc21	20µM*	18%	-4%	-8%
COC(=O)C1=C(c2ccc3ccccc3c2)C[C@@H]2CC[C@H]1N2C	-27%	18%	4%	-1%
c1ccc2sc(N3CCN(Cc4nnnn4CC4CCCO4)CC3)nc2c1 (centres undefined)	-25%	?	-1%	-2%
CCN1C(=O)C(=C2C=C(C)OC(C)=C2)C(=O)N(CC)C1=S	-1%	-17%	0%	4%
COC(=O)C1=C(C)N(Cc2ccc(C)cc2)C(=O)/C1=C\c1cc(OC)c(OC)c(OC)c1	-23%	20µM*	-4%	-14%
COC(=O)CC(NC1CCN(c2nc(C)c3cc4c(cc3n2)CCC4)CC1)C(=O)OC (centres undefined)	nt	-2%	nt	nt
O=S(=O)(c1ccccc1)c1nc(-c2ccccc2Cl)oc1NCCCN1CCOCC1	nt	21%	1%	-4%
O=C(c1ccc(-c2ccc(Cl)cc2)o1)N1CCN(c2ccc([N+](=O)[O-])cc2Cl)CC1	0%	-27%	-2%	8%
CCc1nc(NCc2ccccn2)c2oc3ccccc3c2n1	7%	16µM*	-5%	2%
CC1CCc2c(sc(NC(=O)c3ccccc3)c2C(=O)Nc2ccccc2)C1 (centres undefined)	2%	-14%	-19%	nt
COc1ccc(C(=O)Nc2ccccc2SCc2cc(=O)c3cccc(C)c3[nH]2)cc1	0%	82%	-3%	nt
Cc1ccc(Cn2ccn(Cc3ccccc3F)c(=O)c2=O)cc1	-2%	10%	2%	nt
O=C1NC(=O)C(c2ccccc2[N+](=O)[O-])=C1Nc1ccc(O)c(Cl)c1	7.1µM*	0%	-10%	1%[18.4 µM]
O=C(O)CCc1ccc(-c2ccccc2)n1CC(=O)Nc1ccccc1C(F)(F)F	40µM*	-18%	-16%	nt
O=C(NCc1nnc(SCc2ccccc2)n1-c1ccc(F)cc1)C12CC3CC(CC(C3)C1)C2	-1%	25µM*	-15%	-14%
Cc1ccc(O)c(NC(=O)CCS(=O)(=O)c2nc(-c3cccs3)cc(C(F)(F)F)n2)c1	18µM*	?	-6%	nt
O=S(=O)(c1ccccc1)c1nc(-c2ccco2)oc1Nc1ccccc1	0%	31%	-9%	26%
Cc1ccc(/C=C/c2nnc(-c3cccs3)o2)cc1	0%	nt	1%	-6%
CCOC(=O)c1cnc2ccc(OCC)cc2c1N1CCN(c2cccc(Cl)c2)CC1	6%	?	10%	nt
O=c1c2ccccc2nc(COc2ccccc2)n1/N=C/c1ccco1	40µM*	-20%	3%	-5%
CCOc1ccc(CCNC(=O)c2ccc3nc(N4CCOCC4)sc3c2)cc1OCC	1%	14µM*	-14%	-9%
OCCNCCCOc1cccc(Cl)c1Cl	nt	-10%	nt	nt
COc1ccc(C=C2CS(=O)(=O)CC(=Cc3ccc(OC)cc3)C2=O)cc1	nt	13µM*	1%	?
COC(=O)c1c(NC(=O)C(C)(C)C)sc2c1C(C(=O)OC)CC2 (centres undefined)	32µM*	-23%	-8%	4%
SMILES	Sm TGR block	FMDV antiviral	TbPYK inhibitor	RE007 growth inh
COc1ccc(OC)c(Nc2nc(N)nc(CCl)n2)c1	32µM*	?	-4%	24%
Cn1c(SCC(=O)NCc2ccco2)nnc1C1CC1	nt	13%	2%	29%
Cc1cc(Cl)ccc1NC(=O)CSc1nnc(Cc2cccs2)n1Cc1ccco1	20µM*	-23%	-4%	16%
COCCN(C)C(=O)c1cnn(-c2ncc3c(n2)-c2ccccc2CCC3)c1C1CC1	nt	43%	nt	nt
COc1cc(=O)n2c(c1C(=O)N(C)Cc1cscn1)CCN(C(=O)c1ccc(C)c(C)c1)CC2	nt	24%	nt	nt
O=C(CSc1nc2[nH]ncc2c(=O)n1-c1ccccc1Br)NCc1ccco1	22µM*	15%	-13%	8%
Cc1ccccc1C(=O)NC(Oc1ccccc1)C(Cl)(Cl)Cl (centres undefined)	-7%	-26%	2%	-6%
COc1cc(CC(=O)Nc2cccc(S(=O)(=O)N(C)c3ccccc3)c2)cc(OC)c1OC	nt	22µM*	-10%	2%
O=C(Nc1ccccc1C(=O)N/N=C/c1ccco1)c1ccc(F)cc1	3%	12%	-1%	22µM*
O=C(CCC(=O)N(Cc1ccco1)C(C(=O)NC1CCCC1)c1ccncc1)Nc1cccnc1 (centres undefined)	25µM*	21%	-3%	-6%
O=C(NCCc1ccc(Cl)cc1)C(=O)NCC(c1ccco1)S(=O)(=O)c1ccc(Cl)cc1 (centres undefined)	4µM*	-38%	-2%	nt
CCc1nnc(NC(=O)c2nc(S(=O)(=O)Cc3ccccc3)ncc2Cl)s1	32µM*	-69%	-8%	10%
CCOc1cccc(C(=O)Nc2nnc(-c3ccco3)s2)c1	?	-38%	-13%	-7%
O=C(CSc1nnc(-c2cccs2)n1Cc1ccco1)Nc1ccc2c(c1)OCO2	-9%	-20%	-4%	15%
CCCCn1c(CCl)nc2cc(S(=O)(=O)N3CCOCC3)ccc21	nt	32µM*	-5%	22%
CC(=O)c1ccc(OCc2cc(C(=O)N3CCC(c4ccncc4)CC3)no2)cc1	45µM*	?	1%	-7%
O=C(Nc1ccc(Cl)cc1)C1CCN(S(=O)(=O)c2ccc(Br)s2)CC1	-2%	?	-4%	nt
Cc1ccc(C(c2c(C)n(C)n(-c3ccccc3)c2=O)c2c(C)n(C)n(-c3ccccc3)c2=O)s1	25µM*	-12%	1%	-8%
Cc1ccccc1C1(CC(=O)N2CCC[C@H]2C(N)=O)CC(=O)N(C2CCCC2)C1=O (some centres undefined)	nt	16%	nt	nt
COCCn1c(SCC(=O)c2ccccc2)nc2ccccc2c1=O	-8%	-28%	1%	3%
O=C(NCc1cccnc1)Nc1cc(Cl)cc(Cl)c1	-21%	39%	-4%	-4%
O=C(/C=C/c1cn(-c2ccccc2)nc1-c1cccnc1)c1ccco1	-23%	14µM*	-1%	-3%
COc1cnc(-c2ccccn2)nc1Oc1ccccc1Cl	5%	24%	6%	19%
COc1ccc(S[C@@H](CCN2CC[C@H](C)CCC2=O)c2ccccc2)cc1	40µM*	-6%	1%	17%
C/C(CC(=O)Nc1ccc(N(C)C)cc1)=N\NC(=O)c1ccccc1O	45µM*	3%	-2%	-19%
COc1ccc(NC(=O)CCCS(=O)(=O)c2nc(-c3ccc(OC)c(OC)c3)cc(C(F)(F)F)n2)cc1OC	?	32µM*	-9%	nt
N#CC(C#N)=C1c2cc(S(N)(=O)=O)ccc2-c2ccc(S(N)(=O)=O)cc21	4.5µM*	25µM*	-6%	-24%
O=C1C2C3C=CC(C3=C3CCCCC3)C2C(=O)N1c1ccccc1 (centres undefined)	16µM*	?	-14%	35µM*
COc1ccc(C)cc1NC(=O)C1CCC(CNS(=O)(=O)c2ccc3c(c2)CCCC(=O)N3)CC1 (centres undefined)	4%	?	2%	nt
O=S(=O)(NCCSc1nnnn1-c1ccccc1)c1ccc(F)cc1	2%	-6%	0%	nt

From PubChem
